Assay results published in PubChem BioAssay (NCATS).
Values without a mark were called inactive. Entries that show only a call come without a potency. Active and inactive are the calls of the source. Calls follow the shape of the dose curve; as a rule, active = well fitted inhibition curve with a large enough effect; inconclusive = small, poorly fitted or top-dose-only effect; inactive = flat fitted curve, though single readings scatter. Where a SMILES comes first, the peptide text is derived from it.

Tested on: Nanoluciferase (engineered Oplophorus gracilirostris luciferase)
Assay: Primary Nanoluciferase (NLuc) qHTS assay for identification of artifact compounds. (AID 1845222)
Details: NLuc-conditioned medium, Nano-Glo luminescence, 5 min; series mostly up to 54.1 µM
Outline: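 Compounds are pinned into diluted (1:55) conditioned medium of NLuc-expressing S16 cells and held 15 min at room temperature protected from light. Nano-Glo substrate follows, and luminescence is read 5 min later.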

Row | Compound | Potency | activity, negative = inhibition
1 | Cc1cn(-c2cc(NC(=O)c3ccc(C)c(Nc4nccc(-c5cnccn5)n4)c3)cc(C(F)(F)F)c2)cn1 | inactive | –
2 | C=C(C(=O)O)C1CC(OC(=O)CC(C)CC)C2(C)CCCC(=C)C2C1 (configuration not stated) | inactive | –
3 | C[C@H](O)C(O)(C(=O)OCc1ccccc1NC(=O)CCC(N)C(=O)O)[C@H](C)O (some centres not stated) | inactive | –
4 | CC1(C)CC[C@]2(C(=O)O)[C@H](O)C[C@]3(C)C(=CCC4[C@@]5(C)CC[C@H](O[C@@H]6OC[C@@H](O)[C@H](O)[C@H]6O)[C@@](C)(C(=O)O)C5CC[C@]43C)[C@@H]2C1 (some centres not stated) | inactive | –
5 | CN(C)C(=O)C(O)C(Cc1ccccc1)NC(=O)c1cc2cc(Cl)ccc2[nH]1 (configuration not stated) | inactive | –
6 | CC1CCC2(C)CCC3(C)C(=CCC4C5(C)CCC(O)C(C)(C(=O)O)C5CCC43C)C2C1C (configuration not stated) | inactive | –
7 | COc1cc(/C=C/C(=O)OCC2OC(OC3(CO)OC(CO)C(O)C3O)C(O)C(O)C2O)ccc1O (configuration not stated) | inactive | –
8 | COc1ccc(-n2c(=O)[nH]c3cc(C(=O)NCc4ccc(Cl)cc4)sc3c2=O)nc1OC | inactive | –
9 | COc1cc(O)cc(C)c1C(=O)OC1C(CO)OC(n2ccc(=O)[nH]c2=O)C1OC(C)=O (configuration not stated) | inactive | –
10 | CCc1cccc2c3c([nH]c12)[C@@](CC)(CC(=O)O)OCC3 | inactive | –
11 | COC(O)(CC(C)C)C1Oc2cc(C)[nH]c(=O)c2O1 (configuration not stated) | inactive | –
12 | COC(=O)C1=COC(O[C@@H]2O[C@H](COC(=O)/C=C/c3ccc(O)cc3)[C@@H](O)[C@H](O)[C@H]2O)C2C(CO)=CCC12 (some centres not stated) | inactive | –
13 | Cc1ccc2nc(NC(=O)CSc3nc4c(c(=O)n3-c3ccc(F)cc3)SCC4)sc2c1 | inactive | –
14 | O=C(/C=C/c1ccc(O)cc1)O[C@@H]1C[C@@](O)(C(=O)O)C[C@@H](O)[C@@H]1O | inactive | –
15 | O=C(O)CCc1cccc(O)c1O[C@@H]1O[C@H](CO)[C@@H](O)[C@H](O)[C@H]1O | inactive | –
16 | Cc1ncc([N+](=O)[O-])n1C[C@H](O)CN1CCOCC1 | inactive | –

Row | Compound | Potency | activity, negative = inhibition
17 | COC(=O)C1=CO[C@@H](O[C@@H]2O[C@H](CO)[C@@H](O)[C@H](O)[C@H]2O)[C@H]2[C@@H]1C=C[C@]21C=C([C@H](C)OC(=O)/C=C/c2ccc(O[C@@H]3O[C@H](CO)[C@@H](O)[C@H](O)[C@H]3O)cc2)C(=O)O1 | inactive | –
18 | CCC(=O)N1CCc2cc(OC)c(O)cc2C1 | inactive | –
19 | CC1=CC(=O)CC(C)(C)[C@@]1(O)/C=C/C(C)O[C@@H]1O[C@H](CO)[C@@H](O)[C@H](O)[C@H]1O (some centres not stated) | inactive | –
20 | C[C@@H]1O[C@@H](O[C@H]2[C@H](O[C@H]3[C@H](O[C@H]4CC[C@@]5(C)C(CC[C@]6(C)C5CC=C5[C@@H]7CC(C)(C)C[C@@H](O)[C@]7(C)CC[C@]56C)C4(C)C)O[C@H](C(=O)O)[C@@H](O)[C@@H]3O)O[C@H](C(=O)O)[C@H](O)[C@@H]2O)[C@H](O)[C@H](O)[C@H]1O (some centres not stated) | – | 0.805% [at 11.6 µM]
21 | O=C(OCC(O)CO[C@@H]1O[C@H](C(=O)O)[C@@H](O)[C@H](O)[C@H]1O)c1ccccc1 (some centres not stated) | inactive | –
22 | CC(C)C1NC(=O)CNC(=O)C2CCCN2C(=O)C(Cc2c[nH]c3ccccc23)NC(=O)CNC(=O)C(Cc2ccc(O)cc2)NC(=O)CNC1=O (configuration not stated) (cyclo(GVGYGWP); configuration not given here) | inactive | –
23 | CC1(C)Oc2ncnc(N)c2N=C1c1ccc(C2CCC(CC(=O)O)CC2)cc1 (configuration not stated) | inactive | –
24 | CCCC(=O)Nc1cccc(NC(=O)c2ccccc2Br)c1 | inactive | –
25 | COc1ccccc1N1CCN(CCCCNC(=O)c2ccc(-c3cscn3)cc2)CC1 | inactive | –
26 | CS(=O)(=O)c1ccccc1N1CCN(c2nc3c(c(=O)[nH]2)CSCC3)CC1 | inactive | –
27 | CC(C)=CCC/C(C)=C/CO[C@@H]1O[C@H](CO[C@@H]2OC[C@](O)(CO)[C@H]2O)[C@@H](O)[C@H](O)[C@H]1O | inactive | –
28 | OC[C@H]1O[C@@H](OC[C@H]2O[C@@H](OCc3ccccc3)[C@H](O)[C@@H](O)[C@@H]2O)[C@H](O)[C@@H](O)[C@@H]1O | inactive | –
29 | CC1=CC(=O)CC(C)(C)C1/C=C/C(C)OC1OC(COC2OCC(O)C(O)C2O)C(O)C(O)C1O (configuration not stated) | inactive | –
30 | CC1(C)C(=O)N2c3ccccc3C(O)(CC(C(=O)O)n3cnc4ccccc4c3=O)C2N1O (configuration not stated) | inactive | –
31 | Cc1ccc(-n2nc(C(C)(C)C)cc2NC(=O)Nc2cc(COc3cccnc3)[nH]n2)cc1 | inactive | –
32 | C/C=C(\C)C(=O)OC[C@H]1O[C@H](O[C@H]2O[C@H](CO)[C@@H](O)[C@H](O)[C@H]2O[C@@H]2O[C@H](CO)[C@@H](O)[C@H](O)[C@H]2O)[C@H](O[C@@H]2O[C@H](CO)[C@@H](O)[C@H](O)[C@H]2O)[C@@H](O)[C@@H]1O | inactive | –
